Measurements as given in ChEMBL document CHEMBL3433997, “St. Jude Leishmania screening dataset” (2016).

Legend:
Assay type in all cases: functional
[1] = molecular target: Solute carrier family 2, facilitated glucose transporter member 1 (Homo sapiens) (UniProt P11166); experiment: ST_JUDE_LEISH: Cytotoxicity at 2uM final concentration against transgenic Leishmania Mexicana promastigotes LmGLUT1 that are glucose transport deficient and complemented with the human glucose transporter GLUT1. Activity is measured by DNA content using SYBR green in vitro
Sequence of Solute carrier family 2, facilitated glucose transporter member 1 (Homo sapiens) (P11166 whole entry): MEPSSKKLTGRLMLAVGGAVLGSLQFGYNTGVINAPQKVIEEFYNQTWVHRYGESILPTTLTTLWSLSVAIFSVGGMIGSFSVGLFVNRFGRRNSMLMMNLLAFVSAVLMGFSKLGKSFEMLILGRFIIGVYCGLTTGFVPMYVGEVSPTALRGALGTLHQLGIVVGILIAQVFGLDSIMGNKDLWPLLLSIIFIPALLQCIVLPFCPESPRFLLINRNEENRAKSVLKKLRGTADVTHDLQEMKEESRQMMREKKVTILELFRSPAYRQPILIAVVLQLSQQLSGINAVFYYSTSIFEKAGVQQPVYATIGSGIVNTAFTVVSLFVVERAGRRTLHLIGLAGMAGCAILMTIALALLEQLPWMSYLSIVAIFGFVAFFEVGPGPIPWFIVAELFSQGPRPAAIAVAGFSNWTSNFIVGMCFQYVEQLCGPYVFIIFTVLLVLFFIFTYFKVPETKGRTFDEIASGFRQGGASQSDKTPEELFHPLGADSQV

[2] = molecular target: Hexose transporter 1 (Plasmodium falciparum) (UniProt O97467); experiment: ST_JUDE_LEISH: Cytotoxicity at 2uM final concentration against transgenic Leishmania Mexicana promastigotes LmPfHT that are glucose transport deficient and complemented with the Plasmodium falciparum hexose transporter. Activity is measured by DNA content using SYBR green in vitro
[3] = molecular target: Glucose transporter (Leishmania mexicana) (UniProt O61059); experiment: ST_JUDE_LEISH: Cytotoxicity at 2uM final concentration against transgenic Leishmania Mexicana promastigotes LmGT2 that are glucose transport deficient and complemented with the L. Mexicana glucose transporter 2. Activity is measured by DNA content using SYBR green in vitro

SMILES | inhibition [1] | inhibition [2] | inhibition [3]
COc1ccccc1NC(=O)Nc1cccc(-c2cccc(-c3nc4cc(C(F)(F)F)ccc4[nH]3)c2)c1 | -1.22% | -0.1% | 0.05%
N=C(N)c1ccc(-c2cc(-c3cccc(C(=N)N)c3)on2)cc1 | 3.39% | 0.98% | 2.32%
COc1ccc(NC(=O)c2ccc(-c3ccc(-c4cccnc4)cc3)c(C)c2)cc1OCCN(C)C | 1.47% | 1.09% | 0.84%
CCCCN(C)CC#Cc1ccc2[nH]c(C)c(Cl)c(=O)c2c1 | 3.48% | 3.22% | 2.37%
Cc1ccc2[nH]c(-c3ccccc3N)cc2c1 | 3.92% | 4.5% | 4.49%
COC(=O)c1cccc(OCCNC2CCN(C[C@H](O)c3ccnc4ccc(OC)cc34)CC2)c1 | 0.73% | -0.34% | 0.25%
COc1ccc(Nc2cc(C)nc(Nc3ccc(NC(C)=O)cc3)n2)cc1 | 47% | 67.4% | 32.2%
O=C(Nc1ccc(-c2nc3cc4ccccc4cc3[nH]2)cc1)c1cccc(Br)c1 | 3.09% | 1.07% | 5.72%
CC(C)c1cccc(OCC2CCN(c3ccc(C(=O)Nc4ccccc4)cn3)CC2)c1 | 11.2% | 10.6% | 9.04%
Cc1cc(C(=O)NC2CCN(Cc3ccccc3)CC2)ccc1-c1nc2cc(Cl)c(Cl)cc2[nH]1 | 3.63% | -0.19% | 3.05%
CCCCCCCCCN(CCC)C(=O)[C@@H]1OC(C(=O)OC(c2ccccc2)c2ccccc2)=C[C@H](NC(=O)OC(C)(C)C)[C@H]1NC(C)=O | 2.98% | 2.98% | 1.47%
CN1CCN(c2ccnc3ccc(NC(=O)Cc4ccc(OCc5ccccc5)cc4)cc23)CC1 | 7.43% | 7.76% | 8.79%
O=C(Nc1ccc2c(c1)CCC2)c1cccc(N2CCN(c3ccncc3)CC2)c1 | 1.86% | 4.51% | 1.58%
COc1ccc(C(=O)C2CCN(CCCCNC(=O)c3ccc(NC(=O)c4ccc(Cl)cc4)cc3)CC2)c(OC)c1 | 2.37% | 2.82% | 1.53%
COc1ccc(N(C)Cc2cnc3nc(N)nc(N)c3n2)cc1 | 1.5% | 1.84% | 2.61%
COc1ccc2nccc(NC(=O)N3CCC(NCCOc4cc(F)cc(F)c4)CC3)c2n1 | 8.02% | 12.1% | -0.77%
CCCCCCCN1CC[C@@H](CCCc2ccnc3ccc(OCCN4CCOCC4)cc23)[C@@H](CC)C1 | 10.6% | 7.56% | 9.34%

SMILES | inhibition [1] | inhibition [2] | inhibition [3]
O=C(Nc1ccc(S(=O)(=O)N2CCCCCC2)cc1)c1cc(-c2ccccc2O)n[nH]1 | 9.89% | 8.12% | 8.68%
O=C(C=Cc1ccc(Cl)c(Cl)c1)NCCCCCN1CCCC(CCCNC(=O)C2CC2c2ccccc2)C1 (centres undefined) | 2.64% | 0.94% | 1.66%
O=C(NCc1ccccc1F)c1ccc(N2CCC(NCc3cccc(-n4cccn4)c3)CC2)cc1 | -0.13% | 3.43% | -1.93%
CCNc1cc(C(=O)N[C@@H](Cc2ccccc2)[C@H](O)CNCCCc2ccc(OC)cc2)cc(N2CCCC2=O)c1 | 0.4% | 0.76% | 1.05%
O=C(Cc1cc(F)cc(F)c1)NC1CCN(c2ccnc3cc(Cl)ccc23)C1 (centres undefined) | 1.93% | 1.66% | 2.22%
CNC(=O)Cc1ccc(C(=O)Nc2cccc(-c3cccc(-c4nc5cc(C(F)(F)F)ccc5[nH]4)c3)c2)cc1 | -0.26% | 0.81% | -0.97%
CN1CCC(NCc2ccc(-c3ccc(S(=O)(=O)NCc4ccccc4)s3)cc2)CC1 | 6.58% | 6.78% | 4.55%
CN1CCCC(CN2CCN(Cc3ccc(-c4ccc(-c5nc6ccccc6[nH]5)s4)cc3)CC2)C1 (centres undefined) | 22.9% | 34.8% | 9.58%
COc1cc2ncnc(Nc3ccc(Br)c(Cl)c3)c2cc1OC | 5.07% | 5.81% | 3.09%
FC(F)(F)c1cnc(Sc2nnc(-c3ccncc3)o2)c(Cl)c1 | -0.19% | -5.1% | 9.49%
O=C(CNC1=NCCN1)Nc1ccc(NC(=O)Nc2ccc(NC(=O)CNC3=NCCN3)cc2)cc1 | 3.51% | 4.85% | 0.21%
CCOc1c(CCNCCCCNCCc2ccc3ccccc3c2OCC)ccc2ccccc12 | 111% | 112% | 111%
O=C(CSc1nccn1C1CCCC1)Nc1cc(C(F)(F)F)ccc1Cl | 1.51% | 2.58% | 2%
Cc1cc2nc(-c3ccc(C(=O)NC4CCN(Cc5ccccc5)CC4)s3)[nH]c2cc1C | 2.92% | 2.77% | 2.98%
Cc1cc2c(NC(=O)NC3CCN(CCc4cccc(Cl)c4)CC3)cccc2cn1 | -1.26% | 1.1% | -3.28%
CNCCNCc1cccc(-c2ccc(-c3nc4cccc(C)c4[nH]3)cc2)c1 | -1.62% | -3.38% | 0.95%
